# Data as given in PubChem BioAssay AID1159580 (chemical genetic matrix, 2015).
# About 2,000 (36%) of roughly 5,500 compounds were called active. About 18% were inconclusive and are not listed. The list shows a part of the results. Unmarked numbers belong to inactive results. Cut-off read from the data, not from the text of the source: active = normalized growth mostly below about 0.91 (no sharp cut-off); inconclusive = no clear call, values can overlap the other calls; inactive = mostly above about 0.92.
# Experiment: chemical genetic growth profiling, strain panel (AID 1159580);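 note: tested at 20 µM; growth read once vehicle control cultures reached saturation at 30 °C; 1 = growth at the plate median or of vehicle wells; lower values mean less growth of the strain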
# Details: S. cerevisiae deletion strains, growth OD
# [1] = locus YAL040C, strain CLN3, hits give low values
# [2] = locus YCL061C, strain MRC1 (second series), hits give low values
# [3] = locus YDR363W, strain ESC2, hits give low values
# [4] = locus YER002W, strain NOP16, hits give low values
# [5] = locus YNL175C, strain NOP13, hits give low values
# [6] = locus YNL197C, strain WHI3, hits give low values
# [7] = locus YNL224C, strain SQS1, hits give low values
# [8] = locus YOR083W, strain WHI5 (second series), hits give low values
SMILES,normalized growth [1],normalized growth [2],normalized growth [3],normalized growth [4],"normalized growth (locus YMR263W, strain SAP30, hits give low values)","normalized growth (locus YMR307W, strain GAS1, hits give low values)","normalized growth (locus YNL153C, strain GIM3, hits give low values)",normalized growth [5],normalized growth [6],normalized growth [7],"normalized growth (locus YNL322C, strain KRE1, hits give low values)",normalized growth [8],"normalized growth (locus YGR078C, strain PAC10, hits give low values)","normalized growth (locus YNL128W, strain TEP1, hits give low values)","normalized growth (locus YPL241C, strain CIN2, hits give low values)"
C[N+]1(C)CCC(OC(=O)C(c2ccccc2)c2ccccc2)CC1,1.08,0.992,0.956,0.999,0.987,0.988,1.01,1.01,1.03,1.01,0.915,1.02,,,
C[N+]1(C)CCN(c2ccccc2)CC1,0.873 (active),1,1.04,0.961,,,,0.974,0.958,1,,0.979,1,0.997,1
